Compound activity deposited in PubChem by several laboratories.
A selection: hits, their analogues and other compounds. The true share with any hit is near 4.7%.
PfHsp90 yeast 2: inhibits growth of yeast expressing Plasmodium falciparum Hsp90; S. cerevisiae expressing PfHsp90, BacTiter-Glo ATP, 48 h; yeast lacking PDR1 and PDR3 efflux regulators; inhibition, % at 9.4 µM; 310,000 compounds, 0.32% hits; AID 504621;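 active means every replicate shows inhibition above about 80%, whatever the replicate mean, limit read from the data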;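 further: 0% = DMSO neutral controls and 100% = 20 µM radicicol positive controls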
tim23-1 inh: tim23-1 yeast growth inhibition; S. cerevisiae tim23-1 growth, BacTiter-Glo luminescence, 24 h; inhibition, % at 20 µM; 330,000 compounds, 1.3% hits;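 active means growth inhibition of the mutant yeast at or above 50%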;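 further: temperature-sensitive mutant grown at 25 °C; plate controls were DMSO-treated mutant yeast for no effect and medium wells lacking yeast for full effect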
EBI2 block: blocks human EBI2 receptor beta-arrestin signaling; inhibition, % at 5 µM; EBI2 beta-arrestin recruitment, luminescence, 7a,25-OHC stimulated; AID 651636; 360,000 compounds, 0.81% hits; in the data active means inhibition above about 38%;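 further: enzyme fragment complementation signal reports receptor beta-arrestin coupling in cells; 0% = agonist plus DMSO wells and 100% = wells without agonist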
Target sequence (P32249 whole entry, looked up, the tested form may be a part): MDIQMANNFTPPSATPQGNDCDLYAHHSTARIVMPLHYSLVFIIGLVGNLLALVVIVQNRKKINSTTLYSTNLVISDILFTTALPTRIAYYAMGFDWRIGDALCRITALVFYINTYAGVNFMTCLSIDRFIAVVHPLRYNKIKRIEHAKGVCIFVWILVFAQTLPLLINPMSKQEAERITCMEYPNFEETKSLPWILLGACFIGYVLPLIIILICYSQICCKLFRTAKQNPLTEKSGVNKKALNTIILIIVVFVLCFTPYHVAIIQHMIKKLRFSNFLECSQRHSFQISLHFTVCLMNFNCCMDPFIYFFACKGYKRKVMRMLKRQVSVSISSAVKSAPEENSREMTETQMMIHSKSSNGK
SKKanGAS inh: SKKanGAS growth inhibition. inhibition, % at 7.5 µM. 300,000 compounds, 1.3% hits. S. pyogenes SKKanGAS, kanamycin growth, BacTiter-Glo, 6 h;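 active means mean replicate score, as percent of positive control median, at least 50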;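 further: strain carries kanamycin resistance gene driven by streptokinase promoter and grows in 40 µg/ml kanamycin; loss of luminescence reflects streptokinase promoter inhibition or plain growth inhibition; 0% = median of DMSO wells and 100% = positive control at its reference dose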
TIM10 inh: growth inhibitors of TIM10 yeast strain. S. cerevisiae TIM10 strain growth, BacTiter-Glo luminescence, 24 h. inhibition, % at 10 µM. 330,000 compounds, 1.4% hits;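 active means inhibition of 40% or more at the single tested concentration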;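 further: wild-type TIM10 isogenic control strain grown at permissive 25 °C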
tim10-1 inh: tim10-1 yeast growth inhibition. inhibition, % at 20 µM. S. cerevisiae tim10-1 ts strain growth, BacTiter-Glo, 24 h. 330,000 compounds, 2.2% hits;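 active means inhibition of at least 40%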;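 further: mutant grown at 25 °C; 0% = DMSO wells with yeast and 100% = wells holding no yeast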
* = called active by the depositor; / = no result shown; + = active, no number.

SMILES | PfHsp90 yeast 2 | tim23-1 inh | EBI2 block | SKKanGAS inh | TIM10 inh | tim10-1 inh
Cc1cccnc1Nc1nc(-c2ccccn2)cs1 | 106.0* | 10.2 | 75.8* | 106.0* | 34.5 | -29.5
Cc1cccc2sc(NC(=O)c3ccc(NS(=O)(=O)c4cccs4)cc3)nc12 | -9.6 | 18.2 | -13.4 | 79.0* | -0.1 | 16.1
Cc1nc2c(-c3ccccc3)c(C)[nH]n2c(=O)c1Cc1ccccc1 | 4.1 | 4.6 | 1.1 | 52.5* | -4.7 | 12.9
CC(C)(C)C(=O)N1CCN(c2ccc(NC(=O)c3ccc([N+](=O)[O-])o3)cc2)CC1 | -79.6 | 40.2 | -3.5 | -0.9 | 22.1 | 31.8
O/N=C/c1cc(Br)cc(Br)c1OCc1ccccc1 | -22.9 | 23.6 | 12.3 | 34.3 | -35.7 | 36.6
CC(C)(C)c1cc(-c2nc(N)nc(N)n2)c(O)c(C(C)(C)C)c1 | + | -100.5 | 15.7 | / | 30.1 | -37.9
C=C(C)COc1ccc(-c2nc(N)ncc2-c2ccc(Cl)cc2)c(O)c1 | -17.9 | 25.3 | 18.3 | 99.0* | -4.6 | -13.4
Cc1cc(C)cc(NC(=O)CN2CCN(CCN=CC3=C(O)CC(c4ccc(Cl)cc4)CC3=O)CC2)c1 (stereo not drawn) | -27.5 | 14.7 | 3.2 | 8.1 | 15.2 | 15.8
CCOc1ccc(-n2c(O)c(/C=N/NC(=O)C3COc4ccccc4O3)c3ccccc3c2=O)cc1 (stereo not drawn) | 31.8 | -10.0 | -3.9 | 72.7* | 6.0 | 6.9
COc1cc(/C=C(\C#N)C(=O)N2CCOCC2)cc(Br)c1O | 9.3 | 11.8 | -1.5 | -0.4 | 4.8 | -7.7
COc1ccc2c(c1)CCCC21NC(=O)N(CC(=O)c2cc(F)ccc2F)C1=O (stereo not drawn) | / | 34.4 | 6.4 | / | 10.4 | 24.8
Cc1ccccc1NC(=S)N/N=C/c1ccc(O)cc1O | -9.5 | 13.9 | 3.4 | 16.1 | 19.4 | 19.0
COc1ccc(S(=O)(=O)N2CCOC2CNC(=O)C(=O)NCc2ccccc2Cl)cc1 (stereo not drawn) | -6.4 | 15.0 | 2.9 | 52.0* | 9.5 | 2.0
CC(C)CCNC(=S)Nc1ccc(Br)cc1 | 25.8 | 48.4 | 16.0 | 10.8 | 28.0 | 39.2
CC(C)(C)[C@H]1CCC(=O)N([C@H](CSc2ccccc2)Cc2ccccc2)CC1 | / | 20.9 | 12.2 | 63.4* | 19.1 | 32.7
CC(=O)Nc1cccc(-c2ccnc3c2CC(C(=O)Nc2ccc(Cl)cc2)O3)c1 (stereo not drawn) | / | / | -52.9 | / | / | /
COc1ccc(OC)c2sc(N(CCCN(C)C)C(=O)CCS(=O)(=O)c3ccccc3)nc12 | / | 23.0 | 54.0* | -3.3 | 22.3 | 27.4
Cc1cc(C)c2sc(NNC(=O)c3ccc(S(=O)(=O)N4CCc5ccccc5C4)cc3)nc2c1 | 43.4 | 28.0 | -11.4 | 65.4* | 17.5 | 25.2
CCN(CC)S(=O)(=O)c1ccc(N2CCOCC2)c(NC(=O)c2cc3ccccc3o2)c1 | / | / | 10.9 | / | / | /
CCCCn1c(-c2ccco2)nc2oc3ccccc3c(=O)c2c1=O | 7.7 | 37.4 | 2.4 | 50.3* | 19.1 | 20.6
CC(C)=CCc1c(O)c(CC=C(C)C)c2c(c1O)C(=O)CC(c1ccc(O)cc1)O2 (stereo not drawn) | / | 33.0 | 27.3 | 101.8* | 6.7 | 31.9
C=C(C)COc1ccc(-c2[nH]ncc2Oc2cccc(OC)c2)c(O)c1 | 110.1* | 13.1 | 10.0 | 75.7* | 38.8 | -40.6
CCn1c(C)nc2cc(C(=O)NNC(=S)NC(=O)c3ccc(OC)cc3)ccc21 | 60.5 | 21.7 | 11.0 | 59.2* | -0.9 | 9.4
O=C(COC(=O)/C=C/c1ccc([N+](=O)[O-])cc1)Nc1ccc(F)cc1 | -24.3 | 16.0 | -22.1 | / | 6.8 | 19.5
COc1ccc(C(=O)CSc2nc(-c3ccccn3)nc(C)c2Cl)cc1 | 0.4 | 47.3 | 8.6 | 87.6* | 36.6 | 31.1
SMILES | PfHsp90 yeast 2 | tim23-1 inh | EBI2 block | SKKanGAS inh | TIM10 inh | tim10-1 inh
COc1ccc(/C=N/Nc2nc(Nc3ccccc3)nc(N3CCCCC3)n2)cc1OC | / | 23.9 | 16.2 | 72.0* | 26.3 | 33.0
CCOc1ccccc1Oc1cn[nH]c1-c1ccc(O)cc1O | -8.2 | 14.2 | 11.4 | -0.4 | 19.4 | 7.6
Cc1ccc(OCCn2c(NC(=O)c3ccco3)nc3ccccc32)cc1 | -16.3 | -1.9 | 0.3 | 65.7* | -3.7 | -34.1
Cc1ccccc1C(=O)Oc1cccc(Nc2ncnc3ccccc23)c1 | 7.6 | 2.0 | -11.7 | 75.3* | 8.4 | 37.9
CCC(Cc1ccccc1)NC(=O)C1=C(C)C(=O)OC12CCC(C)CC2 (stereo not drawn) | 25.6 | 10.1 | -2.1 | 4.4 | 21.8 | 26.2
Cc1ccc(-n2[nH]c(C)c(/C=N/NC(=O)c3ccc(O)cc3O)c2=O)cc1 | 12.2 | 29.0 | -4.8 | 101.9* | -54.0 | -8.1
Cc1[nH]c2ccccc2c1C(=O)/C=C/c1ccccc1Cl | 8.3 | 19.2 | 15.3 | -15.2 | 31.4 | -5.5
CN1CCN(c2nc3c(c(=O)n(C)c(=O)n3C)n2Cc2ccccc2F)CC1 | 4.2 | 8.1 | -8.5 | -0.5 | -2.4 | -86.4
FC(F)(F)c1ccc(C2[C@H]3CN(Cc4cccnc4)[C@H](c4ccccc4)C34CC2(c2cccnc2)C4)cc1 (stereo partly drawn) | -1.3 | 18.4 | 18.4 | 52.6* | 22.4 | 21.7
NC(=O)c1ccc(NC(=O)COC(=O)CC2Sc3ccccc3NC2=O)cc1 (stereo not drawn) | -8.7 | 4.7 | 4.6 | / | 11.7 | -4.1
COc1ccc(NC(=O)C(OC(=O)c2cnc(C)cn2)c2ccccc2)cc1Cl (stereo not drawn) | -12.5 | 29.3 | 23.8 | 50.7* | 8.2 | 14.5
O=C(CN1CCN(c2nc(-c3ccccc3)cs2)CC1)NNC(=O)c1ccc(Br)cc1 | 3.0 | -4.4 | 5.8 | 9.5 | -9.3 | -17.7
Cc1ccc(S(=O)(=O)Nc2ccc3cc([N+](=O)[O-])ccc3c2[N+](=O)[O-])cc1 | 110.8* | / | 13.0 | / | / | /
CC(C)CN1C(=S)SC(C)(C)C1n1oc(=O)n(-c2ccc(Cl)cc2)c1=O (stereo not drawn) | / | 30.8 | -8.0 | 70.9* | 22.4 | 13.5
CCOC(=O)c1cnc(-n2cc(C)cn2)nc1Nc1ccccc1OCC | 17.2 | 11.1 | 14.1 | 89.6* | 23.7 | 29.5
CC(=O)c1cnn(-c2ccc(Cl)cc2)c1C | 4.1 | 3.9 | -3.8 | -4.5 | 14.3 | 13.5
COc1cccc(NC(=O)NCCCSC2CCCCC2)c1 | -2.5 | 34.9 | 8.2 | -7.5 | 21.7 | 32.1
COc1cc(OC)cc(C(=O)O/N=C(\N)c2ccncc2)c1 | 25.2 | -0.9 | -30.3 | -4.0 | -13.2 | 1.6
O=C(NC(=S)NNC(=O)c1ccccc1O)c1ccco1 | 23.0 | / | -11.9 | 64.9* | / | /
COc1ccccc1C1CCN(Cc2cccc([N+](=O)[O-])c2)CC1 | 34.2 | -5.3 | 8.9 | -4.2 | -5.0 | 17.5
CCN(C(=O)CSc1nc2ccccc2n1CCc1ccccc1)C1CCS(=O)(=O)C1 (stereo not drawn) | 18.0 | 36.3 | -12.5 | 0.5 | -7.8 | 12.5
CC(C)Cc1nc(N2CCN(C(=O)c3ccccc3)CC2)c(C#N)c2c1CCC2 | 21.4 | 38.6 | -2.3 | 6.8 | 19.2 | 9.6
Cc1nn2c(-c3ccc(Cl)cc3Cl)nnc2s1 | 7.6 | 5.3 | -5.2 | 0.8 | -0.8 | 10.0
